Experimental data reported in PubChem BioAssay (Tox21).
Inconclusive results are not listed. Values without a mark were called inactive. Calls of active or inactive are those of the source. Calls come from the whole dose curve; as a rule, active = well fitted inhibition curve with a large enough effect in the repeat runs; inconclusive = weak or mixed curves; inactive = no such curve, though single readings can be large or run the other way.

target: Cytochrome P450 2C19 (Homo sapiens) (UniProt P33261); assay: Cytochrome P450 Family 2 Subfamily C Member 19 (CYP2C19) small molecule antagonists: luciferase reporter qHTS assay (AID 1671197); conditions: P450-Glo CYP2C19 enzyme, luciferin luminescence, 1 h; series mostly up to 115 µM; activity change, negative = inhibition: at the top concentration; note: nearly all actives have a fitted effect of over 65% in size
Sequence (P33261 whole entry, looked up): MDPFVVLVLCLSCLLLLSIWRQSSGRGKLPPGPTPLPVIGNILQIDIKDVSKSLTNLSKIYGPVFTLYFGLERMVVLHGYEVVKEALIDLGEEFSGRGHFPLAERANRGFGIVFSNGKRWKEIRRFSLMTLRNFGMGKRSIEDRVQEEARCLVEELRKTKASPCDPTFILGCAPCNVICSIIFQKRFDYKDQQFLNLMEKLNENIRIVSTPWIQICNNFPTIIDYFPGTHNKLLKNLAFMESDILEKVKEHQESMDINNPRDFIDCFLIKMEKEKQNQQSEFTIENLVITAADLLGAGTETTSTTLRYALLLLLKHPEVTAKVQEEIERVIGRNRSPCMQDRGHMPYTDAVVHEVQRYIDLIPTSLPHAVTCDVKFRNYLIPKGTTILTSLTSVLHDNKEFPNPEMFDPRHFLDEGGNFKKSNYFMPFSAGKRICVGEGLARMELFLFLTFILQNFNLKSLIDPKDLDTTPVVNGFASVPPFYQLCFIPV
From the text: National Center for Advancing Translational Sciences [NCATS]
U.S. Environmental Protection Agency [EPA]
National Institutes of Environmental Health Sciences [NIEHS]
National Toxicology Program [NTP]
U.S. Food and Drug Administration [FDA]
Cytochrome P450 (CYP) enzymes are membrane-bound hemeproteins that play a key role in metabolism of drugs and xenobiotics. Evaluation of the effect of chemicals on CYP isozymes is useful to minimize the adverse drug reactions and toxicities in drug development process. Tox21 chemicals were tested for their effect on CYP enzyme activities by using P450-Glo (TM) screening systems (Promega Corporation, Madison, WI). These systems provide a luminescent method containing proluciferin substrates and are converted to luciferin products by CYP isozymes. The luciferin products formed are detected with a luciferin detection reagent, and the amount of light produced is proportional to CYP activity. P450-Glo (TM) CYP2C19 screening system (Catalog. No. V9880) was used to detect the compounds that interfere in CYP2C19 activity. The positive control compound used for CYP2C19 assay is ketoconazole (Sigma-Aldrich, St. Louis, MO).
Tox21 Assay Protocol Summary:
Two ul of enzyme-substrate mix was dispensed into medium binding white/solid 1536-well plates (Greiner Bio-One North America Inc., Monroe, NC) using a BioRaptr Flying Reagent Dispenser (FRD, Beckman Coulter, Brea, CA). Compounds dissolved in DMSO and positive control (ketoconazole) were transferred to the assay plates at 23 nl using a Pintool station (Wako, San Diego, CA). The assay plates were incubated at room temperature for 10 min. Then 2 ul of NADPH regeneration solution was added to each well of the assay plates using an FRD and incubated at 37C for 1 h. The reaction was stopped by adding 4 ul of detection reagent using an FRD and after 20 min incubation at room temperature the luminescence signal was measured using a ViewLux plate reader (Perkin Elmer, Shelton, CT). Data were expressed as relative luminescence units.
% is set by controls: 0 for no effect and ±100 for the full control effect; potency is the fitted concentration of half-maximal effect.

| Compound | Potency | activity change, negative = inhibition |
| --- | --- | --- |
| C=CCOc1nc(OCC=C)nc(OCC=C)n1 | 1.78 µM (active) | – |
| NC(=O)Nc1nc2ccccc2[nH]1 | 39.6 µM (active) | – |
| C1C2OC2C2C1C1CC2C2OC12 (stereo not given) | 40.1 µM (active) | – |
| OC/C=C/c1ccccc1 | 74.3 µM (active) | – |
| CCC(C)OC(=O)N1CCCCC1CCO (stereo not given) | 35.6 µM (active) | – |
| CC1(C)SC(C)(C)SC(C)(C)S1 | – | 35.5% |
| Nc1ccc2cc(S(=O)(=O)O)ccc2c1 | 39.9 µM (active) | – |
| CCCCCOC(=O)Nc1nc(=O)n([C@@H]2O[C@H](C)[C@@H](O)[C@H]2O)cc1F | – | -1.19% [at 52.9 µM] |
| Cc1ccc(N)cc1[N+](=O)[O-] | – | -17.4% |
| NC(=O)c1c(Cl)cccc1Cl | 20 µM (active) | – |
| CCCCNc1ccccc1 | – | 17.4% |
| CC(O)CN(CCCN(C)C)CCCN(C)C (stereo not given) | – | -6.66% |
| CSc1ccc(C=O)cc1 | – | -3.17% |
| OCCN1C[C@H](O)[C@@H](O)[C@H](O)[C@H]1CO | – | 9.4% [at 52.9 µM] |
| COC(=O)c1ccc(C(=O)OC)c(C(=O)OC)c1 | 39.9 µM (active) | – |
| CC(=O)N[C@@H](CCC(N)=O)C(=O)O | – | -7.34% [at 52.9 µM] |
| N#CCc1ccccc1[N+](=O)[O-] | – | -29.1% |
| CC(C)c1cccc(C(C)C)c1N | – | -27.2% |
| COc1ccc(NC(C)=O)cc1 | – | -20.1% |
| NC(N)=NS(=O)(=O)c1ccc(N)cc1 | – | 49.6% [at 52.9 µM] |

| Compound | Potency | activity change, negative = inhibition |
| --- | --- | --- |
| CC(=O)OC(C)(C)C | – | -15.8% |
| COC(=O)C1=C(C)NC(C)=C(C(=O)OCC(C)=O)C1c1ccccc1[N+](=O)[O-] (stereo not given) | 5.49 µM (active) | – |
| CC(C)[C@H](N)C(=O)OCCOCn1cnc2c(=O)[nH]c(N)nc21 | – | 26.5% [at 52.9 µM] |
| CN(C)CCOC(c1ccc(Cl)cc1)c1ccccn1 (stereo not given) | – | -0.0564% [at 52.9 µM] |
| OCC(O)[C@@H](O)[C@H](O)[C@H](O)CO[C@H]1O[C@H](CO)[C@@H](O)[C@H](O)[C@H]1O (stereo not given in full) | 19.9 µM (active) | – |
| CC(C)c1ccc2oc3nc(N)c(C(=O)O)cc3c(=O)c2c1 | 15.5 µM (active) | – |
| CC(C)(O)Cc1ccccc1 | – | -2.47% |
| CCN(CC)C(=O)c1ccc(O)c(OC)c1 | – | 26.3% [at 52.9 µM] |
| C=C(C)C(=O)OCCC(C)OC(=O)C(=C)C (stereo not given) | – | -4.95% |
| CCCCN(CCO)CCO | – | -10.1% |
| N#CCN(CC#N)CCN(CC#N)CC#N | – | 3.15% |
| O=[N+]([O-])c1ccc(CCO)cc1 | – | -12.1% |
| CC(C)(O)c1ccccc1 | 68.1 µM (active) | – |
| C=C(C)C(=O)OCCCCCCCCCCCCCCCCCC | – | -16.6% [at 23.6 µM] |
| Cc1ccccc1Br | 79.1 µM (active) | – |
| CNC(=O)c1c(I)c(NC(=O)CCCCC(=O)Nc2c(I)c(C(=O)O)c(I)c(C(=O)NC)c2I)c(I)c(C(=O)O)c1I | – | 2.96% [at 52.9 µM] |
| O=C(O)c1ccccc1S | – | -9.57% [at 52.9 µM] |
| O=C1OC(=O)c2cc([N+](=O)[O-])ccc21 | – | -19.7% |
| OC[C@H]1O[C@@H]2O[C@H]3[C@H](O)[C@@H](O)[C@@H](O[C@H]4[C@H](O)[C@@H](O)[C@@H](O[C@H]5[C@H](O)[C@@H](O)[C@@H](O[C@H]6[C@H](O)[C@@H](O)[C@@H](O[C@H]7[C@H](O)[C@@H](O)[C@@H](O[C@H]8[C@H](O)[C@@H](O)[C@@H](O[C@H]9[C@H](O)[C@@H](O)[C@@H](O[C@H]1[C@H](O)[C@H]2O)O[C@@H]9CO)O[C@@H]8CO)O[C@@H]7CO)O[C@@H]6CO)O[C@@H]5CO)O[C@@H]4CO)O[C@@H]3CO | – | -10% [at 52.9 µM] |
| O=c1[nH]c(=O)n([C@H]2O[C@H](CO)[C@@H](O)[C@@H]2O)cc1/C=C\Br | – | -17.4% [at 52.9 µM] |
